Active and inactive are the calls of the source. How the source made its calls: active means hit-call score of the fitted dose curve at least 0.9, where 1 is the maximum; inactive means score below 0.9.
Columns and labels:
[1] = APR_HepG2_CellLoss_72hr: Apredica 72-hour HepG2 Assay for Cell Loss (AID 2282915); settings: high-content imaging
Method in brief: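 HepG2 cells were exposed for 72 hr to compounds at 0.39–200 uM (ten concentrations, duplicate) in 0.5% v/v final DMSO. Nuclei were stained with Hoechst 33342 after 3.7% formaldehyde fixation, imaged at 20x, and counted; fits bidirectional versus DMSO.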

[2] = APR_HepG2_P-H2AX_72hr: Apredica 72-hour HepG2 Assay for H2AX Phosphorylation (AID 2282916); settings: imaging, actives raise or lower the signal;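 further: phospho-histone H2A.x immunostain intensity per cell marking DNA damage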
Method in brief: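 HepG2; cpd 0.39–200 uM ×10 conc, duplicates; 0.5% DMSO; 72 hr. Fix 3.7% formaldehyde 30 min RT, 0.5% Triton X-100 10 min. Anti-phospho-H2A.x 1:200 + Hoechst 2 ug/mL, 60 min RT; ArrayScan imaging.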

[3] = APR_HepG2_MitoMembPot_72hr: Apredica 72-hour HepG2 Assay for Mitochondrial Membrane Potential (AID 2282917); settings: imaging, actives raise or lower the signal
Method in brief: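 HepG2 cells exposed 72 h to compounds at 0.39–200 uM (0.5% v/v DMSO, duplicates); MitoTracker Red CMXRos 250 nM loaded 30 min before 3.7% formaldehyde fixation, imaged by HCS fluorescence. Bidirectional fit versus DMSO.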

[4] = APR_HepG2_MitoticArrest_72hr: Apredica 72-hour HepG2 Assay for Mitotic Arrest (AID 2282918); settings: high-content imaging, actives raise or lower the signal
Method in brief: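 HepG2 cells treated 72 h at 0.39–200 uM, 0.5% DMSO final; formaldehyde-fixed, stained with Hoechst 33342 and phospho-histone H3 antibody, imaged by high-content fluorescence; bidirectional fit versus DMSO.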

[5] = APR_HepG2_MicrotubuleCSK_72hr: Apredica 72-hour HepG2 Assay for Microtubule CSK Stabilty (AID 2282919); settings: HepG2 microtubule cytoskeleton, high-content imaging, actives raise or lower the signal
Method in brief: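 HepG2 human liver cells were dosed for 72 h at ten concentrations from 0.39 to 200 uM in duplicate (0.5% v/v DMSO final). Fixed, permeabilized cells were immunostained for alpha-tubulin (Cy5) with a Hoechst counterstain and imaged at 20x.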

[6] = APR_HepG2_P-H2AX_24hr: Apredica 24-hour HepG2 Assay for H2AX Phosphorylation (AID 2282920); settings: high-content imaging, actives raise or lower the signal
Method in brief: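 HepG2 cells dosed 24 h at 0.39–200 uM (10 points, duplicate, 0.5% DMSO final). Formaldehyde-fixed and permeabilized, then immunostained for phospho-H2A.x with Hoechst. Fluorescence quantified by high-content imaging, fitted bidirectionally versus DMSO.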

[7] = APR_HepG2_StressKinase_72hr: Apredica 72-hour HepG2 Assay for Stress Kinase (AID 2282921); settings: HepG2 stress kinase (phospho-c-Jun) imaging, actives raise or lower the signal
Method in brief: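 Dose 0.39–200 uM (10 pts, duplicate), 0.5% DMSO; 72 h; fix 3.7% formaldehyde 30 min RT; Triton permeabilize; anti-phospho-c-Jun/Cy3 + Hoechst 60 min RT; image 20x; fit gain/loss vs DMSO.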

[8] = APR_HepG2_StressKinase_24hr: Apredica 24-hour HepG2 Assay for Stress Kinase (AID 2282922); settings: HepG2 stress kinase (phospho-c-Jun) imaging, actives raise or lower the signal
Method in brief: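 HepG2 cells exposed 24 hr to compound at 0.39–200 uM (10 concentrations, duplicate), 0.5% v/v DMSO final. Fixed in 3.7% formaldehyde, permeabilized with Triton X-100, immunolabeled for phospho-c-Jun with Hoechst 33342; HCS fluorescence imaging, bidirectional fit versus DMSO.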

[9] = APR_HepG2_p53Act_72hr: Apredica 72-hour HepG2 Assay for p53 Activation (AID 2282923); settings: high-content imaging, actives raise or lower the signal;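 further: average cellular p53 protein immunofluorescence intensity in HepG2 cells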
Method in brief: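 10-pt conc. 0.39–200 uM, duplicate, 0.5% DMSO; 72 hr exposure; 3.7% formaldehyde fix, 0.5% Triton perm; sheep anti-p53/Cy5 + Hoechst; ArrayScan 20x, 6 images/well; gain/loss fit vs DMSO.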

[10] = APR_HepG2_MitoMass_72hr: Apredica 72-hour HepG2 Assay for Mitochondrial Mass (AID 2282924); settings: high-content imaging, actives raise or lower the signal;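 further: MitoTracker Red CMXRos stain intensity per cell imaged as mitochondrial mass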
Method in brief: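 HepG2 cells were exposed for 72 hr to compounds at 0.39–200 uM (ten concentrations, duplicate, 0.5% v/v DMSO final). Live cells were stained with 250 nM MitoTracker Red CMXRos for 30 min, then fixed in 3.7% formaldehyde and imaged by HCS fluorescence.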

[11] = APR_HepG2_NuclearSize_72hr: Apredica 72-hour HepG2 Assay for Nuclear Size (AID 2282925); settings: high-content imaging, actives raise or lower the signal
Method in brief: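 HepG2 cells were exposed to compounds at ten concentrations from 0.39 to 200 uM (duplicate, 0.5% DMSO final) for 72 hr. After fixation in 3.7% formaldehyde, nuclei were stained with Hoechst 33342 (2 ug/mL) and imaged at 20x.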

[12] = ATG_CMV_CIS: Attagene CIS-FACTORIAL HepG2 Assay for human CMV (Internal Marker) (AID 2282928); settings: HepG2 CMV promoter reporter, transcription factor profiling; actives raise or lower the signal;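 further: endpoint acts as a background internal control marker rather than a target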
Method in brief: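 HepG2 cells transiently transfected with multiple cis-regulated reporter units; 24 h compound exposure. Reporter mRNA quantified by RT-PCR, 6-FAM primer-extension labeling, HpaI digestion and capillary electrophoresis; bidirectional fitting against DMSO baseline.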

[13] = ATG_DR4_LXR_CIS: Attagene CIS-FACTORIAL HepG2 Assay for human Liver X Receptor (LXR), DR4 submotif (AID 2282929); settings: HepG2 Attagene DR4 cis-reporter, mRNA transcription; actives raise or lower the signal
Method in brief: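 Endogenous factor activity at a DR4 cis-element is read as reporter mRNA in transiently transfected HepG2 cells. Exposure lasts 24 h; transcripts are amplified, fluorescently labelled and sized by capillary electrophoresis, with DMSO as baseline.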

[14] = target: Aryl hydrocarbon receptor (Homo sapiens) (UniProt P35869); experiment: ATG_Ahr_CIS: Attagene CIS-FACTORIAL HepG2 Assay for human Aryl Hydrocarbon Receptor (Ahr) (AID 2282930); settings: HepG2 AhR cis-factorial reporter transcription; actives raise or lower the signal
Sequence of Aryl hydrocarbon receptor (Homo sapiens) (P35869 whole entry, looked up): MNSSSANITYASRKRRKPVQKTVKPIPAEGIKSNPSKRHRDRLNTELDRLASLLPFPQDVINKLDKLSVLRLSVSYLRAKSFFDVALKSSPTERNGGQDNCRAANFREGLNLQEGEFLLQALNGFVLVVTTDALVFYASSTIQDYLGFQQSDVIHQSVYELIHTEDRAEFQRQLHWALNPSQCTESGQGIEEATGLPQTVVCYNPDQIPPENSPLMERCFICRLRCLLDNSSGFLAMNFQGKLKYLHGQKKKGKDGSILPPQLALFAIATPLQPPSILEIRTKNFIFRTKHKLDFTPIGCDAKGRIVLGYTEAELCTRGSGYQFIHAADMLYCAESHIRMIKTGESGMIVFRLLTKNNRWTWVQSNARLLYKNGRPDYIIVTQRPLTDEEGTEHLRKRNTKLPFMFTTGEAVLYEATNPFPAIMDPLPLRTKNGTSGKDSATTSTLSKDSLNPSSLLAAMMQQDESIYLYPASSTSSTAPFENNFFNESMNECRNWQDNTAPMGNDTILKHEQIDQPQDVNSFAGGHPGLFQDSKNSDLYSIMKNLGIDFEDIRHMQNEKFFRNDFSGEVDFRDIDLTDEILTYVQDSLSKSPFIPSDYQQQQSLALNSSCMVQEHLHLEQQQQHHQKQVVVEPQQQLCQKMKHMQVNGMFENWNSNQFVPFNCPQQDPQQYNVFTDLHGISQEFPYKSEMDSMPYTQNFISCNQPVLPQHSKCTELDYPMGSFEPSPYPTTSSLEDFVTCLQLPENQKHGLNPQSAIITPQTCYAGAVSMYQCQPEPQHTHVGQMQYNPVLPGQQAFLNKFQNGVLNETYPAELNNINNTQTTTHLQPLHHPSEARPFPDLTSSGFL
Method in brief: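 Values derive from bidirectional fitting against DMSO negative control. Underlying signal: cis-element reporter mRNA in transiently transfected HepG2, harvested 24 h post-dose and measured by RT-PCR plus capillary electrophoresis.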

[15] = ATG_AP_1_CIS: Attagene CIS-FACTORIAL HepG2 Assay for human Activator Protein 1 (AP-1) (AID 2282931); settings: HepG2 Attagene cis-factorial AP-1 reporter mRNA; actives raise or lower the signal
Method in brief: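 Fluorescence of labelled PCR fragments separated by capillary electrophoresis gives reporter mRNA levels. HepG2 with transfected cis-regulated reporter units, 24 h exposure; DMSO serves as baseline for bidirectional curve fits.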

[16] = ATG_AP_2_CIS: Attagene CIS-FACTORIAL HepG2 Assay for human Activator Protein 2 (AP-2) (AID 2282932); settings: HepG2 AP-2 cis-reporter, Attagene transcription factor profiling; actives raise or lower the signal
Method in brief: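 Bidirectional curve fitting against DMSO was applied to reporter mRNA signals from HepG2 cells 24 h after dosing. Cis-promoter reporter units, transiently transfected, were read by RT-PCR plus capillary electrophoresis.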

[17] = ATG_BRE_CIS: Attagene CIS-FACTORIAL HepG2 Assay for human Bone Morphogenetic Protein (BMP) Response Element (BRE) (AID 2282933); settings: HepG2 BMP response element reporter, Attagene transcription factor profiling; actives raise or lower the signal
Method in brief: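 After a 24 h chemical treatment, transiently transfected HepG2 cells were lysed for RNA; reporter transcripts were quantified by fluorescent RT-PCR and capillary electrophoresis, normalised to DMSO.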

[18] = target: Retinoic acid receptor alpha (Homo sapiens) (UniProt P10276); experiment: ATG_DR5_RAR_CIS: Attagene CIS-FACTORIAL HepG2 Assay for human Retinoic Acid Receptor Alpha (RARE), DR5 submotif (AID 2282934); settings: HepG2 Attagene cis-factorial RARE DR5 reporter, mRNA; actives raise or lower the signal
Sequence of Retinoic acid receptor alpha (Homo sapiens) (P10276 whole entry, looked up): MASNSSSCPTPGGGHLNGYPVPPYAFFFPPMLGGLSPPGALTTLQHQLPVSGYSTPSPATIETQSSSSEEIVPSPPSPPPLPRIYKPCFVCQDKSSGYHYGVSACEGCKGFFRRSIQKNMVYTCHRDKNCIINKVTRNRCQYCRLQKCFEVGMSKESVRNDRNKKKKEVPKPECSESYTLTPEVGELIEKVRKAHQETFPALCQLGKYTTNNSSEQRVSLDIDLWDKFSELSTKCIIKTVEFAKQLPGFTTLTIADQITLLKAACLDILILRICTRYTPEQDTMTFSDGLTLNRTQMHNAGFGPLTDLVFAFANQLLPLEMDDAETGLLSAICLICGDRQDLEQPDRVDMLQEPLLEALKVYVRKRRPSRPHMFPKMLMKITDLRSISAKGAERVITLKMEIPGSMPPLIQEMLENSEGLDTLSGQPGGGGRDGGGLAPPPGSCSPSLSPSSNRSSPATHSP
Method in brief: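 Endpoint fitted in both directions relative to DMSO as negative control. It reflects DR5 cis-element reporter mRNA induction in transiently transfected HepG2 cells, measured 24 h after dosing through RT-PCR and fluorescent capillary electrophoresis.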

[19] = target: CCAAT/enhancer-binding protein beta (Homo sapiens) (UniProt P17676); experiment: ATG_C_EBP_CIS: Attagene CIS-FACTORIAL HepG2 Assay for human CCAAT/Enhancer Binding Protein (C/EBP) beta (AID 2282927); settings: HepG2 Attagene cis-factorial transcription factor reporter; actives raise or lower the signal
Sequence of CCAAT/enhancer-binding protein beta (Homo sapiens) (P17676 whole entry, looked up): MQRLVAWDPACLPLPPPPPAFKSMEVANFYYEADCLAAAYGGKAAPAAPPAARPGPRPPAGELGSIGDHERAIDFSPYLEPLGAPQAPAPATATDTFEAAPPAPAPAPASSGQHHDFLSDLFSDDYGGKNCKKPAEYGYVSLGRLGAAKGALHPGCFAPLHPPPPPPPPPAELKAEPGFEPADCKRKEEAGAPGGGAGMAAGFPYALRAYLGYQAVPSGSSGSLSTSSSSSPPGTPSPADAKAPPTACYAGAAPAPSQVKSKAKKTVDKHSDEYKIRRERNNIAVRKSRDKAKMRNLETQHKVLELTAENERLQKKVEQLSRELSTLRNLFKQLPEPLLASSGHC
Method in brief: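 Following a 24 h incubation with test chemical, transfected HepG2 cells yielded RNA whose reporter transcripts were quantified by RT-PCR and fluorescent capillary electrophoresis, with DMSO serving as baseline for bidirectional fitting.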

[20] = ATG_CRE_CIS: Attagene CIS-FACTORIAL HepG2 Assay for human cAMP Responsive Element (CRE) binding protein 3 (AID 2282926); settings: HepG2 CRE cis-reporter, Attagene multiplexed mRNA; actives raise or lower the signal
Method in brief: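 HepG2 cells transiently transfected with cis-element-driven multiple reporter transcription units; CRE reporter mRNA measured 24 h after dosing by RT-PCR, 6-FAM labelling, HpaI digestion and capillary electrophoresis. Bidirectional fit versus DMSO baseline.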

Measured: AC50

CCCCCCCCCCCCCCCC
not listed: [19] | [20]
inactive: all other assays above

CCCc1cc(=O)[nH]c(=S)[nH]1
active: [14] 63.9 µM
not listed: [16] | [20]
inactive: all other assays above

Cc1cccc(C)c1O
not listed: [20]
inactive: all other assays above

CCCCc1ccc2c(n1)[C@@H](c1ccc(OC)cc1C[C@H](C)C(=O)O)[C@H](C(=O)O)[C@H]2c1ccc2c(c1)OCO2
not listed: [18]
inactive: all other assays above

Cc1c(C(=O)O)c(O)cc2c1C(=O)c1c(O)c([C@@H]3O[C@H](CO)[C@@H](O)[C@H](O)[C@H]3O)c(O)c(O)c1C2=O
active: [3] 40.9 µM
not listed: [16] | [20]
inactive: all other assays above

CN1CCN(Cc2cc(-c3ccc4[nH]c(=O)oc4c3)co2)[C@@H](c2ccc(F)cc2)C1
active: [1] 51.9 µM | [2] 41.5 µM | [3] 66.8 µM | [4] 27 µM | [5] 73.2 µM | [6] 62 µM | [7] 41.2 µM | [9] 54.8 µM | [10] 64.6 µM | [20] 33 µM | [13] 56.5 µM | [15] 53.9 µM
inactive: [8] | [11] | [19] | [12] | [14] | [17]

CC(=O)OC/C=C(\C)CCC=C(C)C
not listed: [16] | [20]
inactive: all other assays above
